The values that follow come from PubChem BioAssay (NCATS).

Inconclusive results are not listed. The source made the active and inactive calls. Unless noted, the call rests on the fitted dose curve; in most records, active means well fitted curve in the direction sought with a large enough effect; inconclusive means small, poorly fitted or top-dose-only effect, or another doubt; inactive means no such curve, though single readings can be large; an effect the other way counts as inactive or inconclusive.

A short description of assay [1]: Natriuretic polypeptide receptor (hNpr1) antagonism - Pilot counterscreen GloSensor control cell line (AID 1347045; calls by dose curve; further: series mostly up to about 38 µM). In a few lines:
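HEK293 cGMP GloSensor cells preloaded 2 h with 2% GloSensor reagent, then compound 30 min before baseline luminescence read. Stimulated with 50 uM sodium nitroprusside, 20 min at room temperature, then read again; counterscreen for Npr1 antagonism.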

In assay [2] the target is Atrial natriuretic peptide receptor 2 (Homo sapiens) (UniProt P20594). Description: Natriuretic polypeptide receptor (hNpr2) antagonism - Pilot subtype selectivity assay (AID 1347050; calls by dose curve). In a few lines: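 HEK293 cells expressing hNpr2 and a GloSensor cGMP luciferase sensor, 1500/well, preloaded 2 h with 2% GloSensor reagent, compound 30 min, then 1 nM hNppC for 20 min. Antagonism from luminescence after versus baseline pre-read; LOPAC in 1:5 titrations.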

Assay [3] is described as follows: NS1 protein of Zika virus - qHTS assay to identify small molecule inhibitors in human HEK 293 cells (AID 1347053). Further: series mostly up to about 46 µM; nearly all actives have a fitted effect of over 55% in size. In a few lines: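 HEK 293; 20 h pre-culture, 37 C/5% CO2; cpd 1 h pre-infection; ZIKV MR766, MOI = 0.5, 24 h, 37 C; TR-FRET NS1 readout (two anti-NS1 Abs); norm. to no-virus vs infected.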
Assay [4] deals with T1, Tyrosine-protein phosphatase non-receptor type substrate 1 (Homo sapiens) + Leukocyte surface antigen CD47 (Homo sapiens) (UniProt P78324+Q08722). Description: CD47-SIRPalpha protein protein interaction - LANCE assay qHTS validation (AID 1347057; active means well fitted curve in the direction sought with a large enough effect in the signal ratio, with a control signal flat, not every such curve was filed as active; the % refers to the signal ratio; further: potency means the concentration at half of the fitted maximal effect). In a few lines: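 First, His-tagged CD47 and Eu-labelled anti-His antibody met the compound for 30 min; next, site-specifically biotinylated SIRPalpha was added for 30 min; finally streptavidin-APC was added before reading the TR-FRET ratio.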

The target in assay [5] is T1, Tyrosine-protein phosphatase non-receptor type substrate 1 (Homo sapiens) + Leukocyte surface antigen CD47 (Homo sapiens). Description: CD47-SIRPalpha protein protein interaction - HTRF assay qHTS validation (AID 1347058; active means well fitted curve in the direction sought with a large enough effect in the signal ratio, not every such curve was filed as active; the % refers to the signal ratio;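 further: recombinant soluble extracellular CD47 with His tag and biotinylated SIRPalpha domains; series mostly up to about 38 µM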). In a few lines: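 TR-FRET read (Ch1/Ch2 ratio) of soluble extracellular CD47 and Avi-biotinylated SIRPalpha domains in PBS pH 7.4 with 0.05% IGEPAL; 7-point compound titration. Sequential 30 min room-temperature steps; non-biotinylated SIRPalpha as control inhibitor.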

For assay [6] the target is unchanged. In words: CD47-SIRPalpha protein protein interaction - Alpha assay qHTS validation (AID 1347059).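 Further: bead proximity luminescence from CD47 binding SIRPalpha after compound preincubation with SIRPalpha.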 Summed up: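 Biotinylated Avi-tagged SIRPalpha (25 nM) preincubated 30 min with compound, then His-tagged CD47 (12.5 nM) added 30 min; AlphaScreen with Ni-NTA acceptor and streptavidin donor beads. PBS pH 7.4, 0.05% IGEPAL, room temperature; 7-point titrations.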

For assay [7], the target named is Parathyroid hormone/parathyroid hormone-related peptide receptor (Homo sapiens) (UniProt Q03431). Description: qHTS for PTHR1 Agonists: Optimization Screen against the NCGC LOPAC library (AID 1347079).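 Further: GloSensor cAMP luminescence in HEK-293 GP2 cells expressing human PTHR1 with IBMX.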 In a few lines: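 Agonist readout: GloSensor cAMP luminescence, read after 15 min at room temperature. HEK-293-derived GP2 line carries PTHR1; compounds tested as a titration for 1 hr at 37C in presence of IBMX. M-PTH (1-15) served as control.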

The nature of assay [8]: qHTS for Inhibitors of the Functional Ribonucleoprotein Complex (vRNP) of Lassa (LASV) Arenavirus: LASV Primary Screen - GLuc reporter signal (AID 1347082; calls by dose curve; tested in HEK293 reporter line; further: series mostly up to about 57 µM; nearly all actives have a fitted effect of over 60% in size).
Assay [9] is described as follows: qHTS for Inhibitors of the Functional Ribonucleoprotein Complex (vRNP) of Lassa (LASV) Arenavirus: Viability assay - alamar blue signal for LASV Primary Screen (AID 1347083; calls by dose curve; tested in HEK293 reporter line; further: series mostly up to about 57 µM; nearly all actives have a fitted effect of over 80% in size).
Assay [10] in a line: qHTS for Inhibitors of the Functional Ribonucleoprotein Complex (vRNP) of Lymphocytic Choriomeningitis Arenaviruses (LCMV): Viability assay - alamar blue signal for LCMV Primary Screen (AID 1347085; calls by dose curve; tested in HEK293 reporter line; further: series mostly up to about 57 µM; nearly all actives have a fitted effect of over 80% in size).
The target in assay [11] is Nucleoprotein (Lymphocytic choriomeningitis virus (strain Armstrong)) (UniProt P09992). In words: qHTS for Inhibitors of the Functional Ribonucleoprotein Complex (vRNP) of Lymphocytic Choriomeningitis Arenaviruses (LCMV): LCMV Primary Screen - GLuc reporter signal (AID 1347086; calls by dose curve; further: series mostly up to about 57 µM; nearly all actives have a fitted effect of over 70% in size).
Assay [12] has as its target Atrial natriuretic peptide receptor 1 (Homo sapiens) (UniProt P16066). In words: Natriuretic polypeptide receptor (hNpr1) antagonism - Pilot screen (AID 1347049; calls by dose curve;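 further: agonist-evoked cGMP luminescence read 20 min after hNppA addition; series mostly up to about 58 µM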). Summed up:
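HEK293 cells expressing hNpr1 and GloSensor cGMP luciferase, 1500/well, loaded with 2% GloSensor reagent 2 h, compound 30 min at room temperature; luminescence read before and 20 min after 0.1 nM hNppA stimulation.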

T1 sequence (P78324 whole entry, looked up): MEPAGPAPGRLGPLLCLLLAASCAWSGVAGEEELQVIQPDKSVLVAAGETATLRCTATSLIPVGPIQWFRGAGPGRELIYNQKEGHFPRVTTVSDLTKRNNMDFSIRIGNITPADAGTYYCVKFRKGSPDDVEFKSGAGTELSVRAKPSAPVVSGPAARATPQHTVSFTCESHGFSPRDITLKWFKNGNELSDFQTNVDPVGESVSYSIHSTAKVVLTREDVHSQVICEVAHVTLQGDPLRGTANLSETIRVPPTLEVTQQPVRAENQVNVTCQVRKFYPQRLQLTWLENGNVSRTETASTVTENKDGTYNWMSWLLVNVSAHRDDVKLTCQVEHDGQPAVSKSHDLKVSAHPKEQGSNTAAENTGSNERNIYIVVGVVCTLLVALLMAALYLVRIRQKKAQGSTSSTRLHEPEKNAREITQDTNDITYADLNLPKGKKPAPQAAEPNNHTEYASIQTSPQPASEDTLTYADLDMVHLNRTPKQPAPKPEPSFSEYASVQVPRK
T1 sequence (Q08722 whole entry, looked up): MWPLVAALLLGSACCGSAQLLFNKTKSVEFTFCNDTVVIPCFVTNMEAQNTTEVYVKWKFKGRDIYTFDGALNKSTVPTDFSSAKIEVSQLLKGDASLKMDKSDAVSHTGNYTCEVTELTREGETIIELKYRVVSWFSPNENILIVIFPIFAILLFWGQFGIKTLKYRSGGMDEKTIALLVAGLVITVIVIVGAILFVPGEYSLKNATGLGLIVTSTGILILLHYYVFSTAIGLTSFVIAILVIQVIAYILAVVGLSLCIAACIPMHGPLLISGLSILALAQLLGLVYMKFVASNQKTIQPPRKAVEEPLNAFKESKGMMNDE
Chain of Atrial natriuretic peptide receptor 2 (Homo sapiens) (P20594 whole entry, looked up): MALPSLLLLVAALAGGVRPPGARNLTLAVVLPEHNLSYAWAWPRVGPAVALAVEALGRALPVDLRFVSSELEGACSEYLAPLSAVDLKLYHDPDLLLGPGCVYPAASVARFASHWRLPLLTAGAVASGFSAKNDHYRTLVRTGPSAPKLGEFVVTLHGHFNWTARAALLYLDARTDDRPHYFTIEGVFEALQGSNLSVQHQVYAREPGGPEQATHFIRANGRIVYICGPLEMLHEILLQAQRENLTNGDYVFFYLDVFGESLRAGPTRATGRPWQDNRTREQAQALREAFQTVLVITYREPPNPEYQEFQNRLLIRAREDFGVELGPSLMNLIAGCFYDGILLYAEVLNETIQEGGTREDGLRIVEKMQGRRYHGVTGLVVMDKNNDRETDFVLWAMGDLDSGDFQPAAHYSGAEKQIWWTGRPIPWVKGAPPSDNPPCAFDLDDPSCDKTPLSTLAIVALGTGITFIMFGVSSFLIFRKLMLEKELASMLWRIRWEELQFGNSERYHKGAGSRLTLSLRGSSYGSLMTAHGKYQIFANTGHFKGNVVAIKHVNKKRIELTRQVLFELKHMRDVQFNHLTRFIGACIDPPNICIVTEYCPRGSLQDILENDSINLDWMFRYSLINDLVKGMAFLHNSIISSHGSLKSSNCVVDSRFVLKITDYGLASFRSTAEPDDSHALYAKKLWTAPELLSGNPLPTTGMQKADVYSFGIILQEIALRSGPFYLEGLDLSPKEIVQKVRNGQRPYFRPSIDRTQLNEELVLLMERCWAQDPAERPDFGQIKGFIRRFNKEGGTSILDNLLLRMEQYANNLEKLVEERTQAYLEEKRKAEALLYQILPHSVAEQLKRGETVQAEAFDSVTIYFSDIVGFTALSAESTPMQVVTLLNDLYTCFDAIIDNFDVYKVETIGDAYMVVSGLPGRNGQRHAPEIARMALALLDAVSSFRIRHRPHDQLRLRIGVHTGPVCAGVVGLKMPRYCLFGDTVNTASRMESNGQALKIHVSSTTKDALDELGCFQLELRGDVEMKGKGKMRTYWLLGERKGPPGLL
Chain of Nucleoprotein (Lymphocytic choriomeningitis virus (strain Armstrong)) (P09992 whole entry, looked up): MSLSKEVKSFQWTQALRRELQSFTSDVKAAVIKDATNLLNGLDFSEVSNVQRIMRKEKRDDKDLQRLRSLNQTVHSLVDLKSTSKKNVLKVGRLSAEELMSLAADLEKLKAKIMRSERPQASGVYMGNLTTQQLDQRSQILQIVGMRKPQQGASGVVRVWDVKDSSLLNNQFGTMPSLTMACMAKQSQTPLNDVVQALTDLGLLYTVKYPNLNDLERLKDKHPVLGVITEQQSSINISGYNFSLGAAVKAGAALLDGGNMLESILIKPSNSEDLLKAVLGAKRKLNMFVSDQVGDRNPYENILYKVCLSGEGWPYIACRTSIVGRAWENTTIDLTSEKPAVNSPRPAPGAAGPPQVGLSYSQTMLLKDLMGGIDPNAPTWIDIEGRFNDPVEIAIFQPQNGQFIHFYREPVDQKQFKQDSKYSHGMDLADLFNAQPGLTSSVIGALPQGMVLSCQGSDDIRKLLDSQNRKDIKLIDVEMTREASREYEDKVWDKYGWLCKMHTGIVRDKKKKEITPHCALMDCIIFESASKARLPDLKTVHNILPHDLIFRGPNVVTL
Chain of Atrial natriuretic peptide receptor 1 (Homo sapiens) (P16066 whole entry, looked up): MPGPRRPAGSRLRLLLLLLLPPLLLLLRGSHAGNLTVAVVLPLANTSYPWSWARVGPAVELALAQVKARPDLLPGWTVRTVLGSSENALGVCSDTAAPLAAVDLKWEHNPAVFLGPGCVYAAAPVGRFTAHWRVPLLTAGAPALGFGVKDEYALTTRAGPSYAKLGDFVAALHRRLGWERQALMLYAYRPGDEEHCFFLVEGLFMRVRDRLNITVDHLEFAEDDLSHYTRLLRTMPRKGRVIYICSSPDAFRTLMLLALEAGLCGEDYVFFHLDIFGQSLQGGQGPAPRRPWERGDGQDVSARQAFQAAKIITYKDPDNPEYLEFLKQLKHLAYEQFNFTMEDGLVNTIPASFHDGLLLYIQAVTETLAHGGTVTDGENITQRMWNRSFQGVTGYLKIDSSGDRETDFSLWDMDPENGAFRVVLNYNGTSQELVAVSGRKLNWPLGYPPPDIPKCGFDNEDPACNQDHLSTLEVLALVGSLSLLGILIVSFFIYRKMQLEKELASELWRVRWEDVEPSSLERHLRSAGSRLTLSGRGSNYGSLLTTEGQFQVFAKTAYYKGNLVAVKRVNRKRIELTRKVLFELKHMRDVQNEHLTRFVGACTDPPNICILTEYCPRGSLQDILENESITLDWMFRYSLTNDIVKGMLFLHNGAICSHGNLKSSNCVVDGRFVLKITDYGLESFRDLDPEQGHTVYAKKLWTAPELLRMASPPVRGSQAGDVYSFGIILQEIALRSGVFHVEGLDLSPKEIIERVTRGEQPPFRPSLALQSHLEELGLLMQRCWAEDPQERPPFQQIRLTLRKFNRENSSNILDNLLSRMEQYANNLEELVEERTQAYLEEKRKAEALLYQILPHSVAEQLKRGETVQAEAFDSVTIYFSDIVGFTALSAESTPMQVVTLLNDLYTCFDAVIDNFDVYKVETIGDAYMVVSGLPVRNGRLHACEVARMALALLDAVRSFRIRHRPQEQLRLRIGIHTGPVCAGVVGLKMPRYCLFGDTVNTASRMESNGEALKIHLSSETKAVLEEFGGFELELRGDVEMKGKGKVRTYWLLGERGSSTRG
Chain of Parathyroid hormone/parathyroid hormone-related peptide receptor (Homo sapiens) (Q03431 whole entry, looked up): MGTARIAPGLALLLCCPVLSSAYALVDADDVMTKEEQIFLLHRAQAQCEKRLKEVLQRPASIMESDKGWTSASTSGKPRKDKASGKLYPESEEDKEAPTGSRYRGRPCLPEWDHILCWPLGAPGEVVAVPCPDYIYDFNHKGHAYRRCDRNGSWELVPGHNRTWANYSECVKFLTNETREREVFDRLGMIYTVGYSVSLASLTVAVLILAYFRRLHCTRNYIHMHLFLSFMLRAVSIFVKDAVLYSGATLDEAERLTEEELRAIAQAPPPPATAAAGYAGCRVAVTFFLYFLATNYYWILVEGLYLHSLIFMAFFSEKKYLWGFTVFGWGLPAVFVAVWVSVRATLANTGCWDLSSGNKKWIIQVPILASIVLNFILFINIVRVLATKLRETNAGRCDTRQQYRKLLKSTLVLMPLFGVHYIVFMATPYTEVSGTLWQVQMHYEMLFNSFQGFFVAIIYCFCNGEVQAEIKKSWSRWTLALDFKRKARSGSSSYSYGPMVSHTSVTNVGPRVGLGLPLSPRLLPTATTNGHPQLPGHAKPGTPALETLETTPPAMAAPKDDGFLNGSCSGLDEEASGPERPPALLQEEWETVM

For `C[C@H](Cc1ccc2c(c1)OC(C(=O)O)(C(=O)O)O2)NC[C@H](O)c1cccc(Cl)c1`, the Potency entry in assay [1], in assay [2], in assay [4], in assay [6], in assay [7] and in [8] was “inactive” in each case. The Potency result in [9], in assay [10] and in assay [11] was “inactive” in each case. The compound was classed as inactive in [3] and in [5].
As to `Clc1cc(I)cc(Cl)c1NC1=NCCN1`, the Potency result in [1], in assay [2], in assay [4], in assay [6], in assay [7] and in assay [8] was “inactive” each time. Moreover, the Potency entry in assay [9], in assay [10] and in [11] was “inactive” each time. Further, the result in assay [3] and in assay [5] was inactive.
As for `C[N+]1(C)CCOC(O)(c2ccc(-c3ccc(C4(O)C[N+](C)(C)CCO4)cc3)cc2)C1` (stereo not drawn), the Potency result in assay [1], in [2], in assay [4], in assay [6], in assay [7] and in [8] was “inactive” each time. Further, the Potency result in assay [9], in assay [10] and in [11] was “inactive” throughout. In addition, the call in assay [3] and in [5] was inactive.
Consider `CC12NC(Cc3ccccc31)c1ccccc12` (stereo not drawn), for which the Potency entry in [1], in [2], in assay [4], in [6], in assay [7] and in [8] was “inactive” throughout. Moreover, the Potency entry in [9], in assay [10] and in assay [11] was “inactive” throughout. In addition, the compound was called inactive in assay [3] and in assay [5].
On to `CCCN(CCC)[C@H]1CCc2c(F)ccc(O)c2C1`, for which the Potency entry in assay [1], in [2], in assay [4], in [6], in assay [7] and in assay [8] was “inactive” in each case. Further, the Potency entry in [9], in assay [10] and in assay [11] was “inactive” in each case. For the same compound, the compound was classed as inactive in assay [3] and in assay [5].
For `COc1cc(CC(C)N)c(OC)cc1I` (stereo not drawn), the Potency entry in [1], in assay [2], in assay [7], in assay [8], in assay [9] and in [10] was “inactive” throughout. The Potency result in assay [11] was “inactive”.
Take `C#CCN[C@H](C)Cc1ccccc1`: the Potency result in assay [1], in [2], in assay [4], in assay [6], in assay [7] and in assay [8] was “inactive” each time. The Potency entry in assay [9], in assay [10] and in assay [11] was “inactive” each time. The compound was classed as inactive in assay [3] and in assay [5].
For `CCN(CCCl)Cc1ccccc1Br`, the Potency entry in assay [1], in assay [2], in assay [7], in assay [8], in [9] and in assay [10] was “inactive” each time. Further, the Potency entry in assay [11] is “inactive”.
Turning to `O=[N+]([O-])c1cc(O)c(O)c([N+](=O)[O-])c1`, the Potency entry in assay [1], in assay [2], in assay [4], in assay [6], in [7] and in [8] was “inactive” each time. Further, the Potency entry in assay [9], in assay [10] and in assay [11] was “inactive” each time. The compound was classed as inactive in [3].
As to `N[C@@H](Cn1ccc(=O)[nH]c1=O)C(=O)O`, the Potency result in [1], in [2], in assay [7], in [8], in assay [9] and in assay [10] was “inactive” in each case. Besides, the Potency entry in [11] was “inactive”.
`NCCc1c[nH]c2ccc(C(N)=O)cc12`: the Potency result in assay [1], in assay [2], in assay [4], in [6], in [7] and in assay [8] was “inactive” in each case. Further, the Potency result in [9], in assay [10] and in assay [11] was “inactive” in each case. For the same compound, the call in assay [3] and in assay [5] was inactive.
With `CCCn1c(=O)c2[nH]c(C3CCCC3)nc2n(CCCOC(=O)c2ccc(S(=O)(=O)F)cc2)c1=O`, the Potency result in assay [1], in [2], in assay [4], in assay [6], in [7] and in [8] was “inactive” in each case. Also, the Potency entry in assay [9], in [10] and in assay [11] was “inactive” in each case. For the same compound, the result in assay [3] and in assay [5] was inactive.
`Nc1cc2c(ncn2CCOCP(=O)(O)O)c(=O)[nH]1`: the outcome in assay [3] and in assay [5] was inactive. Moreover, the Potency result in assay [4] and in assay [6] was “inactive” each time.
On to `N[C@@H](Cn1oc(=O)[nH]c1=O)C(=O)O`, for which the Potency entry in [12], in assay [2], in assay [4], in [6], in assay [7] and in assay [8] was “inactive” each time. Besides, the Potency result in assay [9], in assay [10] and in [11] was “inactive” each time. Moreover, in assay [3], the result was inactive.
Regarding `CN(N=O)c1cc(O)ccc1O`, the result in assay [3] was inactive. Besides, the Potency entry in assay [4], in assay [7], in assay [8], in [9], in [10] and in assay [11] was “inactive” each time.
On to `CN(N=O)c1ccc(O)c(O)c1`, for which the Potency entry in assay [12], in assay [2], in assay [7], in assay [8], in [9] and in assay [10] was “inactive” in each case. In assay [11], the Potency result was “inactive”. Moreover, in assay [3], the compound was called inactive. Further, the Potency in assay [4] is 18.5 µM (active).
Consider `C[C@H]1C2Cc3ccc(O)cc3[C@@]1(C)CCN2CC1CC1`, for which the outcome in assay [3] and in [5] was inactive. Further, the Potency result in assay [4] and in assay [6] was “inactive” in each case.
Regarding `C[C@H](N)Cc1cccc(C(F)(F)F)c1`, the outcome in [3] and in assay [5] was inactive. Further, the Potency entry in assay [4], in [6], in assay [7], in [8], in assay [9] and in assay [10] was “inactive” in each case. Also, the Potency entry in assay [11] was “inactive”.
Turning to `CO[C@H]1CC=C2CCN3CCC4=C(CC(=O)OC4)[C@]23C1`, the Potency result in [12], in assay [2], in assay [4], in [6], in assay [7] and in [8] was “inactive” each time. Moreover, the Potency result in assay [9], in [10] and in assay [11] was “inactive” in each case. Moreover, the call in [3] and in assay [5] was inactive.
On to `Oc1ccc2c3c1O[C@H]1c4oc5ccccc5c4C[C@@]4(O)C(C2)N(CC2CC2)CCC314` (stereo partly drawn), for which the Potency entry in [2], in assay [4], in [7], in assay [9] and in assay [10] was “inactive” each time. For the same compound, in assay [5], the outcome was inactive.
Turning to `CC1(C(=O)O)C2CCC(O2)C1(C)C(=O)O` (stereo not drawn), the Potency result in assay [2], in [4], in assay [6] and in assay [7] was “inactive” in each case. In addition, the result in assay [5] was inactive.
In the case of `C=CCN1CCC23c4c5ccc(O)c4O[C@H]2C(=O)CC[C@@]3(O)C1C5` (stereo partly drawn), the Potency result in assay [2], in assay [4], in [6], in assay [7], in assay [8] and in assay [9] was “inactive” throughout. The Potency result in assay [10] and in [11] was “inactive” in each case. The compound was classed as inactive in assay [3] and in assay [5].
Take `O=C(NC1CN2CCC1CC2)c1cc2ccoc2cn1` (stereo not drawn): the compound was classed as inactive in assay [3] and in [5]. Also, the Potency entry in [4] and in [6] was “inactive” in each case.
`COC(=O)N1CCN(C(=O)Cc2ccc(Cl)c(Cl)c2)C(CN2CCCC2)C1` (stereo not drawn): the Potency result in assay [2], in assay [4], in assay [6], in assay [7], in assay [8] and in assay [9] was “inactive” throughout. Further, the Potency result in assay [10] and in [11] was “inactive” throughout. In addition, the outcome in assay [3] and in [5] was inactive.
